The panel holds about 79,000 compounds, 15% with a hit somewhere; the sample as a whole holds those more often. A number with no mark means an inactive call. Calls of active or inactive are those of the source. Cut-off read from the data, not from the text of the source: active = growth inhibition above about 70%; inactive = the rest.
How the values were obtained:
[1] = NCI Yeast Anticancer Drug Screen. Data for the rad50 strain (AID 155);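 note: 0% = growth of vehicle-only cultures of the same strain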; details: S. cerevisiae rad50 strain growth inhibition; at 50.0 µM; active compounds read high
Outline: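 DNA repair mutant yeast, compound exposure, growth read-out; inhibition is taken relative to vehicle.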

[2] = NCI Yeast Anticancer Drug Screen. Data for the mec2-1 strain (AID 157); details: S. cerevisiae mec2-1 strain, at 50.0 µM, active compounds read high
Outline: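 Vehicle-treated cultures served as reference for growth inhibition of compound-exposed mec2-1 yeast.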

[3] = NCI Yeast Anticancer Drug Screen. Data for the sgs1 mgt1 strain (AID 161);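 note: 0% = growth of cultures given vehicle only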; details: S. cerevisiae sgs1 mgt1 strain, at 50.0 µM, active compounds read high
Outline: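 Genetically altered yeast, compound exposure, growth inhibition relative to vehicle.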

[4] = NCI Yeast Anticancer Drug Screen. Data for the cln2 rad14 strain (AID 165);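 note: 0% = growth equal to vehicle treated cultures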; details: S. cerevisiae cln2 rad14 strain, at 50.0 µM, active compounds read high
Outline: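 Each compound was tested on cln2 rad14 yeast. Inhibition of growth was calculated against vehicle-exposed controls.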

[5] = NCI Yeast Anticancer Drug Screen. Data for the bub3 strain (AID 167); details: S. cerevisiae bub3 mutant strain, at 50.0 µM, active compounds read high
Outline: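 In this screen, a yeast mutant lacking normal mitotic checkpoint function is challenged with compound. Relative growth versus vehicle gives the inhibition value.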

[6] = NCI Yeast Anticancer Drug Screen. Data for the mlh1 rad18 strain (AID 175); details: S. cerevisiae mlh1 rad18 strain growth inhibition; at 50.0 µM; active compounds read high
Outline: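 Vehicle-treated cultures served as the reference for growth inhibition in a yeast strain carrying DNA damage repair alterations exposed to each compound.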

Compound	growth inhibition [1]	growth inhibition [2]	growth inhibition [3]	growth inhibition [4]	growth inhibition [5]	growth inhibition [6]
COc1ccc(/C=N/Nc2c([N+](=O)[O-])cc(C)cc2[N+](=O)[O-])cc1	35.1%	13.2%	16.3%	13%	11.8%	7.8%
CC(=O)NC1C(O)OC(COCc2ccccc2)C(OCc2ccccc2)C1OCc1ccccc1 (stereo not drawn)	6.9%	-1.8%	-10.4%	7.25%	-5.35%	-15.1%
CNc1ncnc2[nH]ncc12	18.4%	-0.85%	6.25%	-18.2%	-7.05%	1.35%
c1ccc(C(c2ccccc2)[n+]2ccccc2)cc1	4.5%	-1.3%	-6.1%	-11.2%	-5.5%	-6.25%
O/N=C(/Cc1ccccc1)CC(O)(C(F)(F)F)C(F)(F)F	90.8% (active)	89.5% (active)	87% (active)	85.8% (active)	86.7% (active)	94.3% (active)
COC(=O)C(C)(Cc1ccc2c(c1)nnn2C(C)=O)NC(C)=O (stereo not drawn)	-11.4%	-1.25%	-4.15%	-2.45%	22.6%	-51.9%
CC(=O)C1COC(O)C1C (stereo not drawn)	-5.45%	-21.9%	-15.2%	13.4%	-24.6%	2.05%
N#CCCN(CCC#N)c1ccc(/C=C2\N=C(COc3ccc(Cl)cc3Cl)OC2=O)cc1	-12.9%	-10%	-14.8%	0.7%	6.8%	-4.3%
O=C(c1ccccc1)c1cccc(C(=O)c2ccccc2)n1	-7.5%	-12.7%	-17.7%	1.9%	-13.8%	-8.55%
CN1C(=O)c2ccccc2C(O)(c2ccccc2)C1(O)c1ccccc1 (stereo not drawn)	-6.3%	-20.9%	-26.7%	12.2%	-12.2%	-38.9%
COc1ccc(N2NC(c3ccccc3)(c3ccccc3)C(C)C2=O)cc1 (stereo not drawn)	48.2%	17.1%	40.4%	5.2%	51.2%	40.1%
CCCCCCCCC(O)C(O)CCCCCCCC(=O)OC (stereo not drawn)	-15.3%	5%	-4.55%	-105%	30.5%	-22.9%
Nc1nc(N)c(N=Nc2cc(Cl)c([N+](=O)[O-])cc2Cl)c(=O)[nH]1	13.2%	-3.75%	-10.9%	-7.15%	-1.35%	-11.1%
COc1cccc(NC(=O)c2cccc(C(=O)Nc3cccc(OC)c3)c2)c1	7%	5.55%	4.15%	-32.8%	-2.6%	35%
Clc1ccccc1C=Nc1ccccc1	31.2%	11.9%	30.7%	20.6%	24.7%	34%
COC(=O)C1CC(=O)CCC1c1ccccc1 (stereo not drawn)	1.5%	-7.25%	-16.1%	-6.45%	-7.55%	-16.6%
Cc1ccc(NS(=O)(=O)c2ccc(F)cc2)c(C)c1	15.4%	19.1%	-2%	-14.2%	-0.2%	-9.15%
CCOc1ccc(Br)cc1/C=N\NC(=O)c1ccccc1N(C)C	-8.8%	-11.6%	-16.8%	-23.6%	-2.25%	-11.2%
CC(=O)N1c2ccccc2S(=O)(=O)c2ccccc21	1.6%	12.7%	0.75%	-15.9%	2.05%	0.25%

Compound	growth inhibition [1]	growth inhibition [2]	growth inhibition [3]	growth inhibition [4]	growth inhibition [5]	growth inhibition [6]
O=C(Nc1ccccc1)C1C2C=CC(C2)C1C(=O)Nc1ccccc1 (stereo not drawn)	0.2%	27.9%	5.05%	-11.7%	21.4%	-8.25%
Cc1cc(Cl)c(O)c(C2(C(O)c3ccc(O)cc3)NC(=S)NC2=O)c1 (stereo not drawn)	-20.4%	-17.1%	-25.6%	-6.5%	4.95%	-6.75%
CCOC(=O)C1(C)CCc2sc(N)c(C#N)c21 (stereo not drawn)	-29.2%	-2.4%	3.75%	-10.8%	2.8%	-8.5%
CC1CC(C)CN(S(=O)(=O)c2cc(Cl)c(Oc3ccc([N+](=O)[O-])cc3Cl)c(Cl)c2)C1 (stereo not drawn)	7.8%	-28.3%	3.75%	34.4%	-11.3%	-2.45%
O=C1OC(c2ccccc2)(C2(c3ccccc3)C=C(c3ccccc3)C(=O)O2)C=C1c1ccccc1 (stereo not drawn)	39.2%	-3%	0.7%	-3.8%	5.3%	3.15%
Clc1ccc(-c2oc(-c3ccc(Cl)cc3)c3ccccc23)cc1	-3.85%	-13.2%	4.75%	-78.2%	-15.5%	-23.6%
COc1cc2[nH]c3c(c2cc1OC)CCN[C@@]31CC[C@@]2(CC3c4c(cc(OC)c(O)c42)CCN3C)C[C@@H]1OC (stereo partly drawn)	-14.8%	-23.9%	-37.5%	1%	-35%	-9.7%
CN(C)CCCC1c2ccccc2Oc2ccc(C(F)(F)F)cc21 (stereo not drawn)	-9.45%	-28.4%	-11.9%	-25.1%	41.9%	31.2%
CCC1=CCN2CCC34c5cc(C6(C(=O)OC)CC7CC(CC)CN(CCc8c6[nH]c6ccccc86)C7)c(OC)cc5N(C)C3C(O)(C(=O)OC)C(OC(C)=O)C1C24 (stereo not drawn)	0.2%	9.25%	-3.95%	3.95%	-1.55%	10.6%
CCN(CC)C(=O)COc1ccc(Cl)cc1	2.05%	-7.75%	-5.55%	-41.7%	-26.6%	-20.7%
O=C(Cc1nc(-c2ccccc2)cc(=O)n1-c1ccccc1Cl)c1ccncc1	32.4%	12.5%	-6.3%	21.2%	-1.2%	20.4%
CCOc1ccc(N=Nc2ccc3oc(=O)c(/C(C)=N/NC(=O)CC(=O)Nc4cccc(OC)c4)cc3c2)cc1	44.5%	36%	25.2%	-17.3%	-5%	44.1%
O=C1c2ccccc2C(=O)N1CCSCCSCCN1C(=O)c2ccccc2C1=O	-3.1%	-13.7%	12.6%	14.6%	-7.15%	10.2%
C=CCc1ccc(OC(=O)Nc2ccc(S(=O)(=O)N(C)C)cc2)c(OC)c1	26.6%	2%	22.8%	14.6%	6.75%	19.2%
C#CCN(CCO)Cc1ccccc1	-3.4%	-18.6%	-3.75%	9.25%	-4%	2.7%
O=S(=O)(Nc1ccc(NS(=O)(=O)c2ccccc2)nc1)c1ccccc1	13.8%	-0.55%	32.1%	-19.9%	5.3%	-0.75%
O=C(NO)C(=O)Nc1ccc(Cl)cc1[N+](=O)[O-]	47%	28.4%	36.5%	42%	49.1%	44.7%
CCCCCCCCCC(C)(O)C(N)=O (stereo not drawn)	15.1%	-6.15%	13.2%	-21.6%	-5.65%	9.65%
O=C1C=CC(=O)C2CC=CCC12 (stereo not drawn)	24.2%	50.4%	1.7%	-6.15%	4.55%	26.1%
